For eight compounds, growth results are on record in PubChem BioAssay (NCI).

Among the test systems are HCT-15 colon; SNB-75 CNS; SNB-19 CNS; U251 CNS; PC-3 prostate; SK-MEL-5 melanoma; UACC-62 melanoma; LOX IMVI melanoma; SK-MEL-28 melanoma; SK-MEL-2 melanoma; EKVX NSCLC; SN12C renal; UO-31 renal; TK-10 renal; ACHN renal; CAKI-1 renal; A498 renal; CCRF-CEM leukemia; MOLT-4 leukemia.
What all share (assay): NCI-60 one-dose screen, 48 h (100 = growth as untreated, 0 = no growth, -100 = all killed)
Holding throughout (conditions): 10 µM unless noted

The structures appear in SMILES notation. About 83,000 compounds went through this panel and 20% of them were active in at least one assay; those are over-represented in the sample as a whole.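 Plates (96-well) were seeded with cells, treated with compound at one concentration, and incubated for 48 hours before percent growth was determined.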 Unmarked numbers belong to inactive results. The source made the active and inactive calls. How the source made its calls: active means growth percent below 10; inactive means the rest.

With `O=C1Nc2c(ccc(Cl)c2Cl)/C1=C/c1ccc(F)cc1`, the growth is 80.6% in the assay with HCT-15 colon; 76.1% in the assay with SNB-75 CNS; 73.5% with SNB-19 CNS; 92.8% in the assay with U251 CNS; 79.3% with PC-3 prostate; 86.8% in the assay with SK-MEL-5 melanoma. In addition, the growth with UACC-62 melanoma was 79.6%; in the assay with LOX IMVI melanoma it was 81.2%; with SK-MEL-28 melanoma, 115%; in the assay on SK-MEL-2 melanoma it was 5.62% (active); in the assay with EKVX NSCLC, 60.2%; with SN12C renal, 98.3%. In addition, the growth in the assay with UO-31 renal is 71.9%; in the assay on TK-10 renal, 109%; in the assay on ACHN renal, 85.9%; in the assay with CAKI-1 renal, 38%; in the assay on A498 renal it was 92.5%; in the assay on CCRF-CEM leukemia, 93.5%. Moreover, the growth in the assay with MOLT-4 leukemia is 76%.

In the case of `COc1ccc(-c2nc(N/N=C/c3c[nH]c4ccccc34)nc(N3CCOCC3)c2C#N)cc1`, the growth in the assay with HCT-15 colon is 44.1%; with SNB-75 CNS it was 61.6%; in the assay with SNB-19 CNS, 109%; with U251 CNS, 58.7%; in the assay with PC-3 prostate it was 74.3%; in the assay on SK-MEL-5 melanoma it was 101%. Further, the growth with UACC-62 melanoma is 106%; in the assay with SK-MEL-28 melanoma, 41.3%; in the assay with SK-MEL-2 melanoma, 97.8%; in the assay with EKVX NSCLC, 99.8%; with SN12C renal it was 92.2%; in the assay with UO-31 renal, 63.7%. For the same compound, the growth was 104% with TK-10 renal; 76.1% in the assay with ACHN renal; 98% in the assay with CAKI-1 renal; 51.2% in the assay on A498 renal; 56.9% with CCRF-CEM leukemia; 55.6% in the assay on MOLT-4 leukemia.

With `NC(=O)c1cccc(-n2ccc3cc(NC(=O)Nc4cc(C(F)(F)F)cc(C(F)(F)F)c4)ccc32)n1`, the growth in the assay with HCT-15 colon is 37.1%; with SNB-75 CNS, 41%; in the assay with SNB-19 CNS it was 42%; in the assay with U251 CNS, 36.7%; in the assay with PC-3 prostate it was 32.4%; in the assay on SK-MEL-5 melanoma, 69%. Further, the growth in the assay on UACC-62 melanoma is 52.9%; with LOX IMVI melanoma, 50.9%; in the assay with SK-MEL-28 melanoma, 69.3%; in the assay with SK-MEL-2 melanoma, 76.6%; in the assay with EKVX NSCLC, 40.5%; in the assay with SN12C renal it was 35.9%. The growth is 47.4% in the assay with UO-31 renal; 62.8% in the assay on TK-10 renal; 39.9% with ACHN renal; 41.4% in the assay on CAKI-1 renal; 53.7% in the assay with CCRF-CEM leukemia; 26.4% in the assay with MOLT-4 leukemia.

Consider `CCC1(CC)NC(=O)c2c(c3ccc(Cl)c(Cl)c3n2C)C1C#N` (stereo unspecified), for which the growth was 100% in the assay with HCT-15 colon; 90% in the assay on SNB-75 CNS; 85% with SNB-19 CNS; 96.1% in the assay with U251 CNS; 90.5% with PC-3 prostate; 89.9% in the assay on SK-MEL-5 melanoma. Moreover, the growth with UACC-62 melanoma was 76.1%; with LOX IMVI melanoma, 99.7%; with SK-MEL-28 melanoma, 123%; in the assay with SK-MEL-2 melanoma it was 115%; with EKVX NSCLC, 95.5%; in the assay on SN12C renal, 84%. The growth with UO-31 renal was 70.5%; in the assay with TK-10 renal it was 127%; with ACHN renal, 95.5%; in the assay with CAKI-1 renal it was 66.6%; in the assay with A498 renal it was 84.9%; with CCRF-CEM leukemia, 19.4%. For the same compound, in the assay with MOLT-4 leukemia, the growth is 4.72% (active).

For the compound `CSc1nnc2c(=O)n(C)c(=O)n(C)c2n1`, the growth is 100% in the assay on HCT-15 colon; 100% with SNB-75 CNS; 97.5% in the assay with SNB-19 CNS; 97.2% with U251 CNS; 83.2% in the assay with PC-3 prostate; 106% with SK-MEL-5 melanoma. Also, the growth was 95.8% in the assay on UACC-62 melanoma; 83.5% in the assay on LOX IMVI melanoma; 95.5% in the assay on SK-MEL-28 melanoma; -28.8% (active) in the assay with SK-MEL-2 melanoma; 111% with EKVX NSCLC; 96.1% with SN12C renal. Besides, the growth in the assay with UO-31 renal is 88.9%; in the assay with TK-10 renal, 99.9%; in the assay with ACHN renal it was 98%; in the assay on CAKI-1 renal, 110%; in the assay on A498 renal, 88.7%; in the assay with CCRF-CEM leukemia, 88.3%. Also, the growth in the assay on MOLT-4 leukemia was 106%.

In the case of `CCCc1cc2c(cc1Br)OCO2`, the growth in the assay on HCT-15 colon is 101%; with SNB-75 CNS, 99.9%; in the assay on U251 CNS, 100%; in the assay with PC-3 prostate it was 85.7%; with SK-MEL-5 melanoma, 99.6%; in the assay on LOX IMVI melanoma, 95.2%. Also, the growth was 105% in the assay on SK-MEL-28 melanoma; 98% in the assay with SK-MEL-2 melanoma; 94.4% with EKVX NSCLC; 97.3% in the assay on SN12C renal; 95% in the assay with UO-31 renal; 105% in the assay on ACHN renal. Also, the growth in the assay with CAKI-1 renal was 104%; with A498 renal, 98.6%; in the assay on CCRF-CEM leukemia, 96.5%; in the assay on MOLT-4 leukemia it was 110%.

Regarding `COc1cccc2c1C(=O)c1c(O)c3c(c(O)c1C2=O)C[C@@](O)(C(=O)CO)C[C@@H]3O[C@H]1C[C@H](N)[C@@H](O)[C@H](C)O1`, the growth was 40.5% in the assay with HCT-15 colon; -66.2% (active) in the assay with SNB-75 CNS; 10% in the assay with SNB-19 CNS; 3.07% (active) with U251 CNS; -0.191% (active) in the assay on PC-3 prostate; -83.1% (active) in the assay with SK-MEL-5 melanoma. The growth is -64.4% (active) in the assay with UACC-62 melanoma; 0.955% (active) in the assay on LOX IMVI melanoma; -34.7% (active) in the assay on SK-MEL-28 melanoma; -72.9% (active) with SK-MEL-2 melanoma; 3.85% (active) in the assay on EKVX NSCLC; 10% in the assay with SN12C renal. For the same compound, the growth was 11.8% in the assay with UO-31 renal; 6.82% (active) in the assay with TK-10 renal; -36.9% (active) with ACHN renal; 25.1% in the assay with CAKI-1 renal; -67.3% (active) with A498 renal; -20.5% (active) in the assay on CCRF-CEM leukemia. Also, in the assay on MOLT-4 leukemia, the growth is -0.0958% (active).

Take `O=C(CNCCO)Nc1ccc2ncnc(Nc3ccc(OCc4cccc(F)c4)c(Cl)c3)c2c1`: the growth in the assay with HCT-15 colon was 87.9%; in the assay with SNB-19 CNS, 82%; in the assay on U251 CNS it was 69.9%; in the assay on PC-3 prostate, 84.4%; in the assay on SK-MEL-5 melanoma, 89%; with UACC-62 melanoma, 104%. Besides, the growth in the assay with LOX IMVI melanoma was 74.3%; in the assay with SK-MEL-28 melanoma it was 91%; in the assay with SK-MEL-2 melanoma, 98.2%; in the assay on EKVX NSCLC, 42.6%; in the assay with SN12C renal it was 51.6%; in the assay with UO-31 renal it was 50.1%. Besides, the growth is 56% with TK-10 renal; 38% with ACHN renal; 63.3% in the assay on CAKI-1 renal; 69% with A498 renal; 80.4% with CCRF-CEM leukemia; 78.5% in the assay with MOLT-4 leukemia.
